{
  "source": "a collection of fitness landscapes (doi:10.1016/j.celrep.2020.107928)",
  "parents": {"B1": {"name": "Caulobacter ParB omega fusion; a variant is named by its letters at X, in order, B8GW30 (parent)", "chain": "MESVVVGEPGMSEGRRGLGRGLSALLGEVDAAPAQAPGEQLGGSREAPIEILQRNPDQPRRTFREEDLEDLSNSIREKGVLQPILVRPSPDTAGEYQIVAGERAWRAAQRAGLKTVPIMVRELDDLAVLEIGIIENVQRADLNVLEEALSYKVLMEKFERTQENIAQTIGKSXSHVANXMRLLXLPDEVQSYLVSGELTAXHARAIAAAADPVALAKQIIEGGLSVRETEALARKAPNLSAGKSKGGRPPRVKDTDTQALESDLSSVLGLDVSIDHRGSTGTLTITYATLEQLDDLCNRLTRGI"}},
  "note": "The full ranking holds about 81,000 sequences; the median of “one-hybrid fitness for binding NBS DNA” is about -0.1, and the highest 2% start at about 0.36. The sample holds the highest values, similar sequences and a random draw of the others, so the mix is not that of the screen.",
  "data": [
    {"variants_of": "B1", "test": "one-hybrid fitness for binding NBS DNA (the Noc-binding site; scaled: cognate 1, non-cognate 0); higher = stronger binding", "conditions": "with NBS DNA site", "summary_of_the_method": "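Bacterial one-hybrid selection in E. coli USO rpoZ- hisB- pyrF- with a HIS3 reporter carrying the site 19 bp from the promoter, screening Caulobacter ParB libraries with four specificity codons randomised (NNS). Cells grew 48 hours at 37°C on M9-minus-histidine plus 0.1 mM IPTG and 5 mM 3-AT. Plasmids before and after selection were Illumina-sequenced, three replicate libraries pooled, and variants under 10 reads dropped. Fitness is the log change in variant-to-wild-type read ratio, rescaled to cognate 1, non-cognate 0.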", "values": [
      {"variant": "NAHV", "one-hybrid fitness for binding NBS DNA": "≤ 0.2"},
      {"variant": "FSNM", "one-hybrid fitness for binding NBS DNA": "≤ 0.2"},
      {"variant": "SRRP", "one-hybrid fitness for binding NBS DNA": "≤ 0.2"},
      {"variant": "THHR", "one-hybrid fitness for binding NBS DNA": "≤ 0.2"},
      {"variant": "VCSD", "one-hybrid fitness for binding NBS DNA": "≤ 0.2"},
      {"variant": "WQLA", "one-hybrid fitness for binding NBS DNA": "≤ 0.2"},
      {"variant": "RTRG", "one-hybrid fitness for binding NBS DNA": 0.215},
      {"variant": "CCQR", "one-hybrid fitness for binding NBS DNA": "≤ 0.2"},
      {"variant": "CVKA", "one-hybrid fitness for binding NBS DNA": "≤ 0.2"},
      {"variant": "MAIS", "one-hybrid fitness for binding NBS DNA": "≤ 0.2"},
      {"variant": "NATF", "one-hybrid fitness for binding NBS DNA": "≤ 0.2"},
      {"variant": "MAFC", "one-hybrid fitness for binding NBS DNA": "≤ 0.2"},
      {"variant": "ECWS", "one-hybrid fitness for binding NBS DNA": "≤ 0.2"},
      {"variant": "QREN", "one-hybrid fitness for binding NBS DNA": "≤ 0.2"},
      {"variant": "QCES", "one-hybrid fitness for binding NBS DNA": 0.301},
      {"variant": "QRES", "one-hybrid fitness for binding NBS DNA": 0.469},
      {"variant": "PSVG", "one-hybrid fitness for binding NBS DNA": "≤ 0.2"},
      {"variant": "QTCH", "one-hybrid fitness for binding NBS DNA": 0.319},
      {"variant": "QPCT", "one-hybrid fitness for binding NBS DNA": "≤ 0.2"},
      {"variant": "QTCD", "one-hybrid fitness for binding NBS DNA": "≤ 0.2"},
      {"variant": "QLCT", "one-hybrid fitness for binding NBS DNA": 0.345},
      {"variant": "QSCT", "one-hybrid fitness for binding NBS DNA": 0.386},
      {"variant": "QCCT", "one-hybrid fitness for binding NBS DNA": 0.521},
      {"variant": "QHCT", "one-hybrid fitness for binding NBS DNA": 0.294},
      {"variant": "QTCT", "one-hybrid fitness for binding NBS DNA": 0.571},
      {"variant": "QICT", "one-hybrid fitness for binding NBS DNA": 0.266},
      {"variant": "SKPI", "one-hybrid fitness for binding NBS DNA": "≤ 0.2"},
      {"variant": "DYFM", "one-hybrid fitness for binding NBS DNA": "≤ 0.2"},
      {"variant": "LNNN", "one-hybrid fitness for binding NBS DNA": "≤ 0.2"},
      {"variant": "EHQL", "one-hybrid fitness for binding NBS DNA": "≤ 0.2"},
      {"variant": "GRLL", "one-hybrid fitness for binding NBS DNA": "≤ 0.2"},
      {"variant": "SFYC", "one-hybrid fitness for binding NBS DNA": "≤ 0.2"},
      {"variant": "IRNN", "one-hybrid fitness for binding NBS DNA": "≤ 0.2"},
      {"variant": "MQRC", "one-hybrid fitness for binding NBS DNA": "≤ 0.2"},
      {"variant": "NLPG", "one-hybrid fitness for binding NBS DNA": "≤ 0.2"},
      {"variant": "QKVS", "one-hybrid fitness for binding NBS DNA": 0.32},
      {"variant": "QKKR", "one-hybrid fitness for binding NBS DNA": 1},
      {"variant": "QKVN", "one-hybrid fitness for binding NBS DNA": "≤ 0.2"},
      {"variant": "QKVR", "one-hybrid fitness for binding NBS DNA": 0.423},
      {"variant": "QKKF", "one-hybrid fitness for binding NBS DNA": 0.294},
      {"variant": "DKKR", "one-hybrid fitness for binding NBS DNA": "≤ 0.2"},
      {"variant": "NTIC", "one-hybrid fitness for binding NBS DNA": "≤ 0.2"},
      {"variant": "EQRE", "one-hybrid fitness for binding NBS DNA": "≤ 0.2"},
      {"variant": "TGAR", "one-hybrid fitness for binding NBS DNA": "≤ 0.2"},
      {"variant": "GMCV", "one-hybrid fitness for binding NBS DNA": "≤ 0.2"},
      {"variant": "RMHN", "one-hybrid fitness for binding NBS DNA": "≤ 0.2"},
      {"variant": "RLHH", "one-hybrid fitness for binding NBS DNA": "≤ 0.2"},
      {"variant": "RMHS", "one-hybrid fitness for binding NBS DNA": 0.486},
      {"variant": "RLHP", "one-hybrid fitness for binding NBS DNA": "≤ 0.2"},
      {"variant": "RPHS", "one-hybrid fitness for binding NBS DNA": "≤ 0.2"},
      {"variant": "RFHS", "one-hybrid fitness for binding NBS DNA": 0.275},
      {"variant": "RSHH", "one-hybrid fitness for binding NBS DNA": "≤ 0.2"},
      {"variant": "RSHS", "one-hybrid fitness for binding NBS DNA": 0.47},
      {"variant": "RCHS", "one-hybrid fitness for binding NBS DNA": 0.577},
      {"variant": "RMHD", "one-hybrid fitness for binding NBS DNA": "≤ 0.2"},
      {"variant": "RSHP", "one-hybrid fitness for binding NBS DNA": "≤ 0.2"},
      {"variant": "RLHS", "one-hybrid fitness for binding NBS DNA": 0.462},
      {"variant": "CMKS", "one-hybrid fitness for binding NBS DNA": "≤ 0.2"},
      {"variant": "HSMS", "one-hybrid fitness for binding NBS DNA": "≤ 0.2"},
      {"variant": "YEDC", "one-hybrid fitness for binding NBS DNA": "≤ 0.2"},
      {"variant": "VNHL", "one-hybrid fitness for binding NBS DNA": "≤ 0.2"},
      {"variant": "HDMN", "one-hybrid fitness for binding NBS DNA": "≤ 0.2"},
      {"variant": "VQAT", "one-hybrid fitness for binding NBS DNA": "≤ 0.2"},
      {"variant": "RAHS", "one-hybrid fitness for binding NBS DNA": 0.482},
      {"variant": "RAHD", "one-hybrid fitness for binding NBS DNA": "≤ 0.2"},
      {"variant": "RAHN", "one-hybrid fitness for binding NBS DNA": "≤ 0.2"},
      {"variant": "RKHN", "one-hybrid fitness for binding NBS DNA": "≤ 0.2"},
      {"variant": "RKHS", "one-hybrid fitness for binding NBS DNA": 0.624},
      {"variant": "RKHD", "one-hybrid fitness for binding NBS DNA": "≤ 0.2"},
      {"variant": "FLVC", "one-hybrid fitness for binding NBS DNA": "≤ 0.2"},
      {"variant": "LRGC", "one-hybrid fitness for binding NBS DNA": "≤ 0.2"},
      {"variant": "IPDS", "one-hybrid fitness for binding NBS DNA": "≤ 0.2"},
      {"variant": "QPHR", "one-hybrid fitness for binding NBS DNA": "≤ 0.2"},
      {"variant": "QIHD", "one-hybrid fitness for binding NBS DNA": "≤ 0.2"},
      {"variant": "QTHM", "one-hybrid fitness for binding NBS DNA": 0.296},
      {"variant": "QSHR", "one-hybrid fitness for binding NBS DNA": 0.578},
      {"variant": "QIHR", "one-hybrid fitness for binding NBS DNA": 0.493},
      {"variant": "QWHR", "one-hybrid fitness for binding NBS DNA": 0.288},
      {"variant": "QTHR", "one-hybrid fitness for binding NBS DNA": 0.877},
      {"variant": "QSHD", "one-hybrid fitness for binding NBS DNA": "≤ 0.2"},
      {"variant": "QIHC", "one-hybrid fitness for binding NBS DNA": "≤ 0.2"},
      {"variant": "QTHK", "one-hybrid fitness for binding NBS DNA": 0.293},
      {"variant": "QCHR", "one-hybrid fitness for binding NBS DNA": 0.742},
      {"variant": "QSHP", "one-hybrid fitness for binding NBS DNA": "≤ 0.2"},
      {"variant": "QLFV", "one-hybrid fitness for binding NBS DNA": "≤ 0.2"},
      {"variant": "PASW", "one-hybrid fitness for binding NBS DNA": "≤ 0.2"},
      {"variant": "QHPW", "one-hybrid fitness for binding NBS DNA": "≤ 0.2"},
      {"variant": "TKDT", "one-hybrid fitness for binding NBS DNA": "≤ 0.2"},
      {"variant": "KAAR", "one-hybrid fitness for binding NBS DNA": "≤ 0.2"},
      {"variant": "VHKI", "one-hybrid fitness for binding NBS DNA": "≤ 0.2"},
      {"variant": "VRNY", "one-hybrid fitness for binding NBS DNA": "≤ 0.2"},
      {"variant": "SPES", "one-hybrid fitness for binding NBS DNA": "≤ 0.2"},
      {"variant": "PIPY", "one-hybrid fitness for binding NBS DNA": "≤ 0.2"},
      {"variant": "DLRT", "one-hybrid fitness for binding NBS DNA": "≤ 0.2"},
      {"variant": "HALK", "one-hybrid fitness for binding NBS DNA": "≤ 0.2"},
      {"variant": "LKPH", "one-hybrid fitness for binding NBS DNA": "≤ 0.2"},
      {"variant": "ECKC", "one-hybrid fitness for binding NBS DNA": "≤ 0.2"}
    ]}
  ]
}
